This is an account of results in the supplement of paper PMC12645437, “Orthogonal IMiD-Degron Pairs Induce Selective Protein Degradation in Cells” (ACS Chemical Biology, 2025).

Over roughly 8,300 sequences, “log2 fold change of degron read counts, EGFP-low vs EGFP+ sorted cells (limma voom), compound-induced degradation” has its median near -1.1; the highest 2% begin near 3.2. The full list was thinned out, with the highest values kept by preference.

The target of this experiment is T1, CRBN, Q96SW2.
T1 chain: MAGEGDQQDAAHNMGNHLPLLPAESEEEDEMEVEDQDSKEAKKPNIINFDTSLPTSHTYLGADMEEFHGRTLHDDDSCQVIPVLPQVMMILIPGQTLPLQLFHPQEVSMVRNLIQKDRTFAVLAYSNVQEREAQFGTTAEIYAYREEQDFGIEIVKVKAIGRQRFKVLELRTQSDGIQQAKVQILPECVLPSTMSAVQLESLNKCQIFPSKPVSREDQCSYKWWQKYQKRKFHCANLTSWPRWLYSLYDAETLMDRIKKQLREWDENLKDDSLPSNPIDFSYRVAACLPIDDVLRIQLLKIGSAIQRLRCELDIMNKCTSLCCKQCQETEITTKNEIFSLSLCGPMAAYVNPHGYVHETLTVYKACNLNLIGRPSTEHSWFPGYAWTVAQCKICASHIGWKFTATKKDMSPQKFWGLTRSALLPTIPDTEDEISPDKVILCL
As to the kind of experiment: log2 fold change of degron read counts, EGFP-low vs EGFP+ sorted cells (limma voom), compound-induced degradation; higher = more compound-induced degradation of the degron-EGFP fusion; degrons are variants of IKZF1/3 zinc finger 2; compound dose not given here. The settings on record: Jurkat, 18 h.

Where [1] appears, read: compound: compound 19 (5-tert-butyl-thalidomide).
Where [2] appears, read: compound: compound 22 (5-morpholino-thalidomide).
Setting [3] is: compound: compound 33 (diphenyl IMiD analogue).
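Further: pooled lentiviral library of zinc finger degron-EGFP fusions in mCherry-positive Jurkat cells, FACS-sorted after compound exposure, with degron abundance counted by next-generation sequencing.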

As to FVCDVCGAVFTQKGNLLRHIKL [46F_47V_49D_50V_52G_53A_54V_55F_67L_, Q9UKT9], the “log2 fold change of degron read counts” value by setting is: under setting [1], -2.2; under setting [2], -1.22; under setting [3], 0.29; (compound: thalidomide) -0.895.

As for FQCNQCGAYFTQKGNLLRHIKL [46F_47Q_49N_50Q_52G_53A_54Y_55F_67L_, Q9UKT9], the “log2 fold change of degron read counts” value is, setting by setting: under setting [1], -2.89; under setting [2], -2.26; under setting [3], -1.84; (compound: thalidomide) -0.227.

As for FTCPQCGAQFTQKGNLLRHIKL [46F_47T_49P_50Q_52G_53A_54Q_55F_67L_, Q9UKT9], the “log2 fold change of degron read counts” value runs as follows: under setting [1], -2.03; under setting [2], 0.309; under setting [3], 1.83; (compound: thalidomide) 1.07.

For LECPICGFGCTQKGNLLRHIKL [46L_47E_49P_50I_52G_53F_54G_55C_67L_, Q9UKT9], the “log2 fold change of degron read counts” value was 0.698 under setting [1], -0.66 under setting [2], 1.1 under setting [3] and 2.27 (compound: thalidomide).

In the case of FNCNQCGHVFTQKGNLLRHIKL [46F_47N_49N_50Q_52G_53H_54V_55F_67L_, Q9UKT9], the “log2 fold change of degron read counts” value is -2.33 under setting [1], -2.54 under setting [2], -2.77 under setting [3] and -2.34 (compound: thalidomide).

In the case of FECPICGHPFTQKGNLLRHIKL [46F_47E_49P_50I_52G_53H_54P_55F_67L_, Q9UKT9], the “log2 fold change of degron read counts” value reads like this: under setting [1], -2.51; under setting [2], -2.54; under setting [3], -0.989; (compound: thalidomide) -0.173.

Regarding FFCPICGHGFTQKGNLLRHIKL [46F_47F_49P_50I_52G_53H_54G_55F_67L_, Q9UKT9], the “log2 fold change of degron read counts” value was -1.02 under setting [1], -1.29 under setting [2], -0.968 under setting [3] and -1.48 (compound: thalidomide).

FTCEICGAPFTQKGNLLRHIKL [46F_47T_49E_50I_52G_53A_54P_55F_67L_, Q9UKT9]: the “log2 fold change of degron read counts” value reads like this: under setting [1], 2.99; under setting [2], 3.21; under setting [3], 2.47; (compound: thalidomide) 3.17.

FHCEICGAPFTQKGNLLRHIKL [46F_47H_49E_50I_52G_53A_54P_55F_67L_, Q9UKT9]: the “log2 fold change of degron read counts” value reads like this: under setting [1], 4; under setting [2], 3.46; under setting [3], 2.38; (compound: thalidomide) 1.9.

Turning to FHCEICGAFFTQKGNLLRHIKL [46F_47H_49E_50I_52G_53A_54F_55F_67L_, Q9UKT9], the “log2 fold change of degron read counts” value reads like this: under setting [1], 0.885; under setting [2], -0.276; under setting [3], 0.198; (compound: thalidomide) -1.2.

In the case of FACEICGAPFTQKGNLLRHIKL [46F_47A_49E_50I_52G_53A_54P_55F_67L_, Q9UKT9], the “log2 fold change of degron read counts” value was 3.6 under setting [1], 2.51 under setting [2], 0.463 under setting [3] and 1.72 (compound: thalidomide).

Regarding FRCEICGAPFTQKGNLLRHIKL [46F_47R_49E_50I_52G_53A_54P_55F_67L_, Q9UKT9], the “log2 fold change of degron read counts” value came out at 3.62 under setting [1], 3.98 under setting [2], 3.31 under setting [3] and 3.58 (compound: thalidomide).

FECEICGAPFTQKGNLLRHIKL [46F_47E_49E_50I_52G_53A_54P_55F_67L_, Q9UKT9]: the “log2 fold change of degron read counts” value runs as follows: under setting [1], 2.7; under setting [2], -0.51; under setting [3], 1.41; (compound: thalidomide) 2.07.

Regarding FHCEICGADFTQKGNLLRHIKL [46F_47H_49E_50I_52G_53A_54D_55F_67L_, Q9UKT9], the “log2 fold change of degron read counts” value runs as follows: under setting [1], -1.38; under setting [2], -3.23; under setting [3], -1.06; (compound: thalidomide) -2.34.

Consider FDCEICGAPFTQKGNLLRHIKL [46F_47D_49E_50I_52G_53A_54P_55F_67L_, Q9UKT9], for which the “log2 fold change of degron read counts” value is 2.21 under setting [1], 0.891 under setting [2], -0.242 under setting [3] and 0.789 (compound: thalidomide).

For the sequence FLCEICGAPFTQKGNLLRHIKL [46F_47L_49E_50I_52G_53A_54P_55F_67L_, Q9UKT9], the “log2 fold change of degron read counts” value is, setting by setting: under setting [1], 2.96; under setting [2], 2.82; under setting [3], 2.69; (compound: thalidomide) 3.17.

For the sequence FLCEQCGAMFTQKGNLLRHIKL [46F_47L_49E_50Q_52G_53A_54M_55F_67L_, Q9UKT9], the “log2 fold change of degron read counts” value is -2.2 under setting [1], -2.48 under setting [2], -0.823 under setting [3] and -1.31 (compound: thalidomide).

As to FECDICGAIFTQKGNLLRHIKL [46F_47E_49D_50I_52G_53A_54I_55F_67L_, Q9UKT9], the “log2 fold change of degron read counts” value under setting [1] was -1.92, the “log2 fold change of degron read counts” value under setting [2] was -1.75, the “log2 fold change of degron read counts” value under setting [3] was -0.965 and the “log2 fold change of degron read counts” value (compound: thalidomide) was determined as 0.171.

As to FQCNQCGAFFTQKGNLLRHIKL [46F_47Q_49N_50Q_52G_53A_54F_55F_67L_, Q9UKT9], the “log2 fold change of degron read counts” value reads like this: under setting [1], -2.56; under setting [2], -2.44; under setting [3], -1.62; (compound: thalidomide) -1.28.

FICEQCGANFTQKGNLLRHIKL [46F_47I_49E_50Q_52G_53A_54N_55F_67L_, Q9UKT9]: the “log2 fold change of degron read counts” value was -2.09 under setting [1], -0.316 under setting [2], 0.362 under setting [3] and 0.322 (compound: thalidomide).

As for FRCNICGASFTQKGNLLRHIKL [46F_47R_49N_50I_52G_53A_54S_55F_67L_, Q9UKT9], the “log2 fold change of degron read counts” value worked out at 0.331 under setting [1], 0.291 under setting [2], 0.894 under setting [3] and 0.839 (compound: thalidomide).

With FYCDICGARFTQKGNLLRHIKL [46F_47Y_49D_50I_52G_53A_54R_55F_67L_, Q9UKT9], the “log2 fold change of degron read counts” value under setting [1] came out at 3.31, the “log2 fold change of degron read counts” value under setting [2] was found to be 3.35, the “log2 fold change of degron read counts” value under setting [3] is 0.716 and the “log2 fold change of degron read counts” value (compound: thalidomide) was -0.312.

On to FWCDICGARFTQKGNLLRHIKL [46F_47W_49D_50I_52G_53A_54R_55F_67L_, Q9UKT9], for which the “log2 fold change of degron read counts” value by setting is: under setting [1], 3.15; under setting [2], 3.82; under setting [3], 0.741; (compound: thalidomide) 0.265.

With FLCDICGARFTQKGNLLRHIKL [46F_47L_49D_50I_52G_53A_54R_55F_67L_, Q9UKT9], the “log2 fold change of degron read counts” value runs as follows: under setting [1], -0.594; under setting [2], -2.06; under setting [3], -0.802; (compound: thalidomide) 0.425.

Consider FCCDICGARFTQKGNLLRHIKL [46F_47C_49D_50I_52G_53A_54R_55F_67L_, Q9UKT9], for which the “log2 fold change of degron read counts” value reads like this: under setting [1], 2.34; under setting [2], 2.23; under setting [3], 0.356; (compound: thalidomide) 1.57.

With FGCDICGARFTQKGNLLRHIKL [46F_47G_49D_50I_52G_53A_54R_55F_67L_, Q9UKT9], the “log2 fold change of degron read counts” value is 2.15 under setting [1], 0.817 under setting [2], -1.24 under setting [3] and 0.195 (compound: thalidomide).

For the sequence FFCDICGARFTQKGNLLRHIKL [46F_47F_49D_50I_52G_53A_54R_55F_67L_, Q9UKT9], the “log2 fold change of degron read counts” value by setting is: under setting [1], 3.58; under setting [2], 3.35; under setting [3], 0.994; (compound: thalidomide) 0.0481.

In the case of FRCDICGARFTQKGNLLRHIKL [46F_47R_49D_50I_52G_53A_54R_55F_67L_, Q9UKT9], the “log2 fold change of degron read counts” value by setting is: under setting [1], -1.84; under setting [2], -2.03; under setting [3], -1.21; (compound: thalidomide) -0.575.

With FQCDICGARFTQKGNLLRHIKL [46F_47Q_49D_50I_52G_53A_54R_55F_67L_, Q9UKT9], the “log2 fold change of degron read counts” value runs as follows: under setting [1], -1.01; under setting [2], 1.3; under setting [3], 0.0735; (compound: thalidomide) 3.03.

Take FTCDICGARFTQKGNLLRHIKL [46F_47T_49D_50I_52G_53A_54R_55F_67L_, Q9UKT9]: the “log2 fold change of degron read counts” value stood at 1.44 under setting [1], 2.55 under setting [2], 0.655 under setting [3] and 1.76 (compound: thalidomide).

Take FACDICGARFTQKGNLLRHIKL [46F_47A_49D_50I_52G_53A_54R_55F_67L_, Q9UKT9]: the “log2 fold change of degron read counts” value is, setting by setting: under setting [1], 3.46; under setting [2], 1.91; under setting [3], -1.69; (compound: thalidomide) -0.979.

Turning to FDCDICGARFTQKGNLLRHIKL [46F_47D_49D_50I_52G_53A_54R_55F_67L_, Q9UKT9], the “log2 fold change of degron read counts” value under setting [1] is 1.85, the “log2 fold change of degron read counts” value under setting [2] amounted to 0.0154, the “log2 fold change of degron read counts” value under setting [3] was -1.13 and the “log2 fold change of degron read counts” value (compound: thalidomide) is -0.0241.

With FVCDICGARFTQKGNLLRHIKL [46F_47V_49D_50I_52G_53A_54R_55F_67L_, Q9UKT9], the “log2 fold change of degron read counts” value was 0.23 under setting [1], 1.75 under setting [2], -0.304 under setting [3] and 1.47 (compound: thalidomide).
